Screening data as filed in PubChem BioAssay.
IMPase Li inh: membrane-permeable IMPase blocker, potentiated with lithium; Potency, µM (titrated, usually from 59.4 µM), without a hit: at the highest dose activity, negative = IMPase inhibition, usual class: inhibitors; CHO-M1 cells, IP1 TR-FRET (IP-One), carbachol + lithium; hit rate 0.35% among 210,000;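 further: IP1 builds up when IMPase is blocked and the TR-FRET signal falls; potency means the concentration at half of the fitted maximal effect; plate controls were basal vehicle for no effect and high inhibitor control for full effect; nearly all actives have a fitted effect of over 50% in size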
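CHO-M1, 2000 cells/well, 16–30 h culture; cpd + low Li+, 30 min 37C; lysis with d2-IP1/Eu-anti-IP1 Ab, 10 min RT; TR-FRET 665/620 ratio and 620 channel; AC50 via Hill.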
CBFb RUNX1 block: inhibitors of human CBF-beta and RUNX1 interaction. Q01196+Q13951. AlphaScreen CBFb-His/RUNX1-biotin binding, biochemical. 230,000 tested, under 10 active. AID 1477. Potency, µM (top dose mostly 59.8 µM), inactives show top-dose activity, negative = inhibition, most hits filed as inhibitors; further: % of control where 0% means no effect
Target sequence (Q01196 whole entry, looked up): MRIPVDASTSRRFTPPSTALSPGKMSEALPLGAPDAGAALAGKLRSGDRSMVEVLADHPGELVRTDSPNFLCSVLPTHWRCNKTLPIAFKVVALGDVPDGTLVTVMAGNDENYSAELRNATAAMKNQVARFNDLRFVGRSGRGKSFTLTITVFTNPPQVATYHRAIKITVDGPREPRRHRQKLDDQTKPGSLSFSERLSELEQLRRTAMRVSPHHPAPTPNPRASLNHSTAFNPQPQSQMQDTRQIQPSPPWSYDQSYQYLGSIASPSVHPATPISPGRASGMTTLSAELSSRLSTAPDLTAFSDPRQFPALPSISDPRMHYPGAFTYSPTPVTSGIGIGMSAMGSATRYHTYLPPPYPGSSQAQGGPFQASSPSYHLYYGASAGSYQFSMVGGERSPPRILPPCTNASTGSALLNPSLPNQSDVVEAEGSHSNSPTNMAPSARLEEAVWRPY
Target sequence (Q13951 whole entry, looked up): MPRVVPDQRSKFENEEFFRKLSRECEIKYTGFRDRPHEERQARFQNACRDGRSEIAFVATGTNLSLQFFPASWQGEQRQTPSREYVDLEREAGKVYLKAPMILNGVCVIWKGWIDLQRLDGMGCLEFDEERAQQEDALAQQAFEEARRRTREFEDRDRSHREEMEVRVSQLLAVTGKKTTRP
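Compounds were screened at multiple concentrations against a preformed CBF-beta(His)/RUNX1(biotin) complex (30 nM of each) for 15 min at room temperature, followed by 90 min with nickel and streptavidin beads and AlphaScreen reading.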
A-T KAP1 phos: potential ataxia-telangiectasia treatment. AID 485349. Potency, µM (doses to about 57.5 µM), for the others: top-dose activation, usual class: activators. hit rate 0.19% among 320,000. F2112 A-T fibroblasts, KAP-1 phosphorylation AlphaLISA; neocarzinostatin DNA damage 30 min before lysis; further: potency means the concentration at half of the fitted maximal effect; % of control where 0% means no effect; nearly all actives have a fitted effect of over 45% in size
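hTERT-immortalized A-T patient fibroblasts (F2112), 500 cells/well in OPTI-MEM, 1% FBS, got compounds for 60 min, then NCS for 30 min at 37C. Lysates were then assayed for phospho-KAP-1 by AlphaLISA (anti-pKAP1 donor, anti-KAP1 acceptor beads), 6 hr at 25C.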
PTAP TSG101 blk: blocks PTAP/TSG101 interaction to inhibit HIV-1 budding; Q99816; Fluorescence polarization, FITC-PTAP peptide / Tsg101 binding; 340,000 tested, under 10 active; Potency, µM (titrated, usually from 115 µM), for inactives: at the top dose activity change, negative = inhibition, actives largely listed as inhibitors; active means well fitted inhibition curve with a large enough effect in the main read-out, with a control signal flat, not every such curve was filed as active; inconclusive means small, poorly fitted or top-dose-only effect, or effect the other way, or a change in a side signal; inactive means no such curve, though single readings can be large or run the other way; further: potency means the concentration at half of the fitted maximal effect; % of control where 0% means no effect
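Steps: Tsg101 binding domain dispensed (10 uM final), compounds pinned in DMSO, FITC-labeled PTAP-motif peptide added (50 nM final); after 20 min binding at room temperature, polarization measured.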
* = called active by the depositor; [ ] = dose if it differs, or a comment. Shown are actives, neighbours in structure and some others; about 0.37% of the full set was active somewhere. Unless noted, the call rests on the fitted dose curve; in most records, active means well fitted curve in the direction sought with a large enough effect; inconclusive means small, poorly fitted or top-dose-only effect, or another doubt; inactive means no such curve, though single readings can be large; an effect the other way counts as inactive or inconclusive.

S=c1nc[nH]c2c1[nH]c1ccc(Cl)cc12 was read as CBFb RUNX1 block 4.8%, A-T KAP1 phos 1.4% and PTAP TSG101 blk 1.7%.
For Cc1cccc(C)c1N1C(=O)CC(N(O)c2ccccc2)C1=O (stereo unspecified) the results were IMPase Li inh 21.4%[38.3 µM], CBFb RUNX1 block 4.7%, A-T KAP1 phos -7.8% and PTAP TSG101 blk -5.8%.
`O=C(COc1ccc(Cl)cc1)NCCCNC(=O)c1ccncc1` gave A-T KAP1 phos 1.3% and PTAP TSG101 blk -1.8%.
For OC(c1cc(-c2ccc(C(F)(F)F)cc2)nc(C(F)(F)F)c1)C1CCCCN1 (stereo unspecified) the results were CBFb RUNX1 block 0.9%, A-T KAP1 phos 39.8µM* and PTAP TSG101 blk -8.7%.
Screening Cc1cc(C)cc(OCCCOc2cccc3cccnc23)c1 returned IMPase Li inh -0.2%[38.3 µM], CBFb RUNX1 block 3.0%, A-T KAP1 phos 5.7% and PTAP TSG101 blk -4.2%.
`COc1ccccc1[C@H]1C(c2cccc(Cl)c2)=NN(c2ccccc2)[C@@H]1CO` gave IMPase Li inh -10.7%, CBFb RUNX1 block inconclusive, A-T KAP1 phos 10µM* and PTAP TSG101 blk 3.1%.
CCc1ccc(C(=O)N/N=C(\C)c2ccncc2)s1 was read as A-T KAP1 phos -9.2% and PTAP TSG101 blk -2.9%.
`CCc1ccc2[nH]c(=O)c(CN(Cc3ccco3)S(=O)(=O)c3ccc4c(c3)OCCO4)cc2c1` gave IMPase Li inh 11.2µM*, CBFb RUNX1 block 0.0%, A-T KAP1 phos -16.7% and PTAP TSG101 blk 2.5%.
COc1ccc(C(=O)OCc2cc3cccc(C)c3[nH]c2=O)cc1 was read as IMPase Li inh 10µM*, CBFb RUNX1 block -3.4%, A-T KAP1 phos inconclusive and PTAP TSG101 blk -3.5%.
`COCCCn1c(=S)[nH]c2c(sc3ccccc32)c1=O` gave IMPase Li inh 10µM*, CBFb RUNX1 block -21.0%, A-T KAP1 phos -2.8% and PTAP TSG101 blk -1.5%.
Screening Cc1cc(C)n(-c2n[nH]c(=O)c3ccccc23)n1 returned CBFb RUNX1 block 3.1%, A-T KAP1 phos 17.8µM* and PTAP TSG101 blk -3.9%.
`COc1cccc(-c2sc3ccc(OC)cc3c2C#CC(C)(C)O)c1` gave A-T KAP1 phos inconclusive and PTAP TSG101 blk 0.2%.
`Cn1c(NC(=O)c2ccc(F)cc2)c(-c2ccccn2)c(=O)c2ccccc21` gave CBFb RUNX1 block 3.9%, A-T KAP1 phos 1.3% and PTAP TSG101 blk -1.5%.
For COc1ccc2sc(-c3ccc(N(C)C)cc3)c(C#Cc3cncn3C)c2c1 the results were A-T KAP1 phos 31.6µM* and PTAP TSG101 blk -0.3%.
Screening CCc1nnc(NC(=O)C(CC)CC)s1 returned CBFb RUNX1 block -1.7%, A-T KAP1 phos 39.8µM* and PTAP TSG101 blk 0.0%.
Screening COCCCN1C(=O)C(=O)/C(=C(/O)c2ccc(OC(C)C)c(C)c2)C1c1ccncc1 (stereo unspecified) returned IMPase Li inh 10µM*, CBFb RUNX1 block -0.6%, A-T KAP1 phos 5.4% and PTAP TSG101 blk -2.3%.
Screening O=C(COc1ccc2ccccc2c1)NCCNC(=O)COc1ccc2ccccc2c1 returned IMPase Li inh 12.6µM*, CBFb RUNX1 block 0.5% and PTAP TSG101 blk -4.5%.
`Cc1cc2oc(C(=O)N(Cc3ccccc3)C3CCS(=O)(=O)C3)c(C)c2cc1C` (stereo unspecified) gave A-T KAP1 phos -2.6% and PTAP TSG101 blk -1.7%.
CC(C)c1nc2sc3c(=S)nc[nH]c3c2c2c1CCC2 was read as CBFb RUNX1 block 0.0%, A-T KAP1 phos -30.8% and PTAP TSG101 blk -3.5%.
For Cc1ccc(-c2nc3sc(C(N)=O)c(N)c3c3c2CCCC3)cc1 the results were IMPase Li inh 11.2µM*, CBFb RUNX1 block 5.4%, A-T KAP1 phos 20.8% and PTAP TSG101 blk 1.8%.
CN1CCN(C2=C(NS(=O)(=O)c3cccs3)C(=O)c3ccccc3C2=O)CC1 was read as CBFb RUNX1 block 0.7%, A-T KAP1 phos 7.0% and PTAP TSG101 blk -4.4%.
CC(C)c1ccc(NC(=O)C(c2ccccc2)N2CC(=O)Nc3ccccc32)cc1 (stereo unspecified) was read as IMPase Li inh 13.0%, CBFb RUNX1 block 1.0%[2.36 µM], A-T KAP1 phos 35.5µM* and PTAP TSG101 blk -5.4%.
For C(=C1/CCCC2=C1Nc1ncnn1C2c1ccccc1)/c1ccccc1 (stereo unspecified) the results were IMPase Li inh -16.7%[38.3 µM], CBFb RUNX1 block -4.2% and A-T KAP1 phos 39.8µM*.
`OC(c1cc(C(F)(F)F)nc2c(C(F)(F)F)cccc12)C1CCCCN1` (stereo unspecified) gave IMPase Li inh 6.9%, CBFb RUNX1 block inconclusive, A-T KAP1 phos -8.3% and PTAP TSG101 blk -1.5%.
Screening CN1CCCc2cc3c(C(F)(F)F)cc(=O)oc3nc21 returned IMPase Li inh 10µM*, CBFb RUNX1 block 6.0% and PTAP TSG101 blk inconclusive.
Cc1nc2ccccc2c(=O)n1/N=C/c1ccc([N+](=O)[O-])o1 was read as CBFb RUNX1 block 12.5% and A-T KAP1 phos 9.1%.
`CCC(C)n1c(SC(C)C#N)nc2ccccc2c1=O` (stereo unspecified) gave IMPase Li inh 6.7%[38.3 µM], CBFb RUNX1 block 10.6%, A-T KAP1 phos 6.9% and PTAP TSG101 blk -8.7%.
`CCN1C(=O)/C(=C2/Sc3ccccc3N2CC)SC1=S` gave A-T KAP1 phos -2.5% and PTAP TSG101 blk -3.5%.
`CCOc1ccccc1C(C(=O)NC1CCCC1)N(Cc1ccco1)C(=O)CNC(=O)c1ccco1` (stereo unspecified) gave IMPase Li inh 13.6%, CBFb RUNX1 block -5.2%, A-T KAP1 phos -0.7% and PTAP TSG101 blk -2.0%.
For COc1ccccc1CCNC(=O)c1cc(-c2ccccn2)nc2ccc(Br)cc12 the results were IMPase Li inh 12.6µM*, CBFb RUNX1 block -1.3% and A-T KAP1 phos 2.8%.
CC1CCN(CCCn2c(=S)[nH]c3c(sc4ccccc43)c2=O)CC1 was read as IMPase Li inh -18.6%, CBFb RUNX1 block 15.2%, A-T KAP1 phos -4.1% and PTAP TSG101 blk 0.5%.
For CC(=O)c1cc2c(O)c(O)ccc2o1 the results were CBFb RUNX1 block -8.1%, A-T KAP1 phos -5.0% and PTAP TSG101 blk -4.7%.
Screening Cc1ccc(-n2c(=S)[nH]c3c(oc4ccccc43)c2=O)cc1C returned CBFb RUNX1 block -1.6%, A-T KAP1 phos -4.0% and PTAP TSG101 blk -0.4%.
CCOC(=O)CSC1=C(C#N)C(c2ccc(OC)cc2)C2=C(CC(C)(C)CC2=O)N1 (stereo unspecified) was read as IMPase Li inh 10µM*, CBFb RUNX1 block 2.8%, A-T KAP1 phos 15.8% and PTAP TSG101 blk -1.9%.
Screening CCc1nnc(NC(=O)C(CC)c2ccccc2)s1 (stereo unspecified) returned IMPase Li inh 0.8%, CBFb RUNX1 block 9.6%, A-T KAP1 phos -2.0% and PTAP TSG101 blk -2.8%.
For C=C(C)CSc1nnc2n(Cc3ccccc3)c(=O)c3c4c(sc3n12)CCC4 the results were IMPase Li inh 10.0%[38.3 µM], CBFb RUNX1 block 6.5%, A-T KAP1 phos -1.0% and PTAP TSG101 blk -1.4%.
Fc1ccc(CSc2nc3ncc(Br)cc3[nH]2)cc1 was read as IMPase Li inh 14.1µM*, CBFb RUNX1 block 6.6% and PTAP TSG101 blk -5.4%.
Cc1cccc(C2=NN(c3ccc(Br)cc3)[C@@H](C(=O)N3CCOC3=O)[C@@H]2c2ccc(F)cc2)c1 was read as IMPase Li inh -12.4%, CBFb RUNX1 block inconclusive, A-T KAP1 phos 17.8µM* and PTAP TSG101 blk 2.1%.
